# Measurements taken from PubChem BioAssay AID2314 (National Center for Advancing Translational Sciences (NCATS), 2010).
# The whole screen tested about 300,000 compounds, of which about 37,000 (12%) were called active. What follows is part of a selection rich in actives, with near analogues and random picks from the rest. Unmarked numbers belong to inactive results. Rule as the data show it: active = max response mostly above about 13% (no sharp cut-off); inactive = mostly below about 14%.
# Assay: Cycloheximide Counterscreen for Small Molecule Inhibitors of Shiga Toxin; also: read at 38.3 µM for the half of the compounds with a filed dose; 0% is about no effect
# Settings: cell reporter, cycloheximide protein synthesis inhibition counterscreen; active compounds read high
row,SMILES,max response
1,Cc1ccc(F)cc1NC(=O)c1cccc(N(C)C)c1,28.9% (active)
2,O=C(O)c1c(NC(=O)N2CCCC2)sc2c1CCCC2,25.7% (active)
3,COc1ccc(NC(=O)C2COc3ccccc3O2)cc1 (stereo unspecified),41% (active)
4,Cc1ccc(NC(=S)NC(=O)/C=C/c2ccc(Cl)cc2)cc1,8.42%
5,CC(/C=N/NC(=O)c1ccncc1)=C\c1ccco1,10.3%
6,CC(=O)Oc1ccc(NC(=O)CCC2CCCCC2)c(C(=O)O)c1,-3.07%
7,O=C(Nc1ccccc1F)c1ccc(Cn2cc(Br)cn2)cc1,27.6% (active)
8,Nc1nonc1-c1noc(-c2ccc(Br)o2)n1,1.8%
9,COc1ccc(-c2csc(NC(=O)c3ccc(N4C(=O)CCC4=O)cc3)n2)cc1OC,-1.22%
10,O=C(O)/C=C/c1ccc2c(c1)OCCO2,5.58%
11,O=C(Nc1ccc(Br)cc1F)C1CC(=O)N(C2CCCCC2)C1 (stereo unspecified),-2.46%
12,CCOC(=O)N1CCC(NC(=O)c2cnn3ccccc23)CC1,-4.51%
13,O=C(CNC(=O)OCc1ccccc1)NC1CCCCNC1=O (stereo unspecified),1.1%
14,COc1cccc(NC(=O)C(C)Oc2ccccc2)c1 (stereo unspecified),4.2%
15,Cn1cccc1C(=O)Nc1nccs1,18.6% (active)
16,Cc1cc(OCC(=O)NCC(O)c2ccccc2)c2c(C)c(C)c(=O)oc2c1 (stereo unspecified),8.74%
17,CC1(C)CC(=O)C/C(=N\NC(=O)c2cccs2)C1,1.56%
18,CCCn1c(C(C)Nc2nc(-c3ccc(C)cc3)cs2)nc2cc(Cl)c(N3CCCCC3)cc21 (stereo unspecified),-2.37%
19,CCCCNS(=O)(=O)c1ccc2nc(SCC(=O)Nc3cc(C)cc(C)c3)[nH]c2c1,-6.32%
20,O=C(C1CCCN(S(=O)(=O)c2ccccc2)C1)N1CCN(c2ccc(F)cc2)CC1 (stereo unspecified),8%
21,COc1ccc(CN(C)Cc2nc3cc(OC)c(OC)cc3c(=O)[nH]2)c(OC)c1,-2.17%
22,Cc1ccc2nc(-c3ccncc3)cc(C(=O)Nc3ccncc3)c2c1,6.6%
23,Cc1nc(NC(=O)C23CCC(C)(C(=O)O2)C3(C)C)sc1C (stereo unspecified),-1.47%
24,O=C(N/N=C/c1c[nH]c2ccccc12)c1ccccc1O,29.2% (active)

row,SMILES,max response
1,Cc1ccc2c(N)c(C(=O)c3ccccc3)sc2n1,29% (active)
2,Cc1ccc(CNS(=O)(=O)c2ccc3c(c2)N(C)CCO3)cc1,13.9%
3,CC(Sc1nnc(COc2ccccc2)n1-c1ccccc1)C(=O)O (stereo unspecified),-3.12%
4,CN1CCN(C(=O)/C(=C\c2ccc3c(c2)OCO3)NC(=O)c2cccs2)CC1,-1.19%
5,CC(C)(C)N(Cc1ccccc1)C(=O)COC(=O)CCc1c[nH]c2ccccc12,-0.22%
6,COc1ccc(/C=N/NS(=O)(=O)c2ccc(NC(C)=O)cc2)cc1,-2.62%
7,COC(=O)c1ccccc1NC(=O)CSc1nnnn1C,3.16%
8,COc1ccc(-c2oc(/N=C/N3CCCC3)c(C#N)c2-c2ccc(OC)cc2)cc1,-5.61%
9,CCC(C)[C@H](NC(=O)N1c2ccccc2NC(=O)[C@@H]1C(C)C)C(=O)N[C@@H](Cc1ccccc1)C(=O)O (stereo partly specified),1.02%
10,C=CCn1c(C)cc(C2=NNC(=NCC)SC2)c1C,-12%
11,Cc1csc(NC(=O)CN2CCCCCC2)n1,2.46%
12,C/C(=N\NC(=O)CNC(=O)C(c1ccccc1)c1ccccc1)c1ccc(C)cc1,-6.41%
13,O=S(=O)(c1ccccc1)c1nc(-c2ccccc2)oc1NCCCN1CCOCC1,-2.06%
14,C/C(=N\NS(=O)(=O)c1ccc(Cl)cc1)c1ccc(NC(=O)c2ccco2)cc1,34.2% (active)
15,O=C(NCC(=O)N(Cc1cccs1)C(C(=O)NC1CCCCC1)c1ccco1)c1cccs1 (stereo unspecified),-2.31%
16,CC(C)NC(=O)COCc1cc(-c2ccc3c(c2)OCO3)on1,34.6% (active)
17,NC(=O)c1ccc(NC(=O)COC(=O)C(Cc2ccccc2)NC(=O)c2ccccc2)cc1 (stereo unspecified),-2.16%
18,O=C1CCN(CCc2ccccc2)CCN1CCOc1ccccc1,10.9% (active)
19,CC(Oc1ccccc1)C(=O)Nc1c2c(nn1-c1ccccc1)CS(=O)C2 (stereo unspecified),-2.14%
20,Cc1ccc2[nH]c(=O)c(CN(CC3COCCO3)C(=O)Nc3ccccc3C)cc2c1 (stereo unspecified),-2.55%
21,Cc1nn(C)cc1/C=C1\CCC/C(=C\c2cn(C)nc2C)C1=O,18.2% (active)
22,CC(=O)Nc1ccc(C(=O)/C=C/c2ccc[nH]2)cc1,49.8% (active)
23,COc1cccc(CN(C)CC2CCCN(CCc3ccc(Cl)cc3)C2)c1OC (stereo unspecified),-1.16%
24,COc1cc2ccccc2cc1C(=O)Nc1ccc(NC(=O)c2cccs2)cc1,-2.59%

row,SMILES,max response
1,Cc1cccc(C(=O)Nc2ccccc2-c2nnn(CC(=O)Nc3ccc4c(c3)OCCO4)n2)c1,-4.9%
2,O=C(CN(CC1CCCO1)C(=O)CNS(=O)(=O)c1ccc(Cl)cc1)NCc1ccccc1 (stereo unspecified),-3.57%
3,Cc1c(CCO)c(=O)[nH]n1C(=O)c1c(F)cccc1F,17%
4,CC1(c2ccc3ccccc3c2)NC(=O)NC1=O (stereo unspecified),1.06%
5,Cc1cc(C)cc(NC(=O)NCc2ccccn2)c1,-2.88%
6,COc1cccc(N2CCN(c3ccc4nnc(CCC(=O)N5CCN(C)CC5)n4n3)CC2)c1,-3.61%
7,COc1cc(-c2c(-c3ccc4c(c3)OCO4)noc2C)ccc1F,31.7% (active)
8,Cc1nc2ccccc2c(=O)n1NC(=O)c1ccc(Cl)c([N+](=O)[O-])c1,-5.07%
9,COC(=O)c1ccc(NC(=O)CSc2nnc(C3CC3)n2C)cc1,-2.61%
10,O=C(O)CCN=C1CCc2ccccc2N1,-2.89%
11,CCOc1ccc(CN2CCN(Cc3c[nH]c4ccccc34)CC2)cc1,-0.16%
12,Cc1ccc(C)c(-n2cc(CN3CCN(C(=O)c4ncn[nH]4)CC3)c(-c3ccccc3)n2)c1,-1.39%
13,C[C@@H]1C(c2ccc(F)cc2)=NN(c2ccc(Br)cc2)[C@H]1C(=O)N1CCOC1=O,-1.82%
14,COc1cc(C(=O)NCc2cc3cc(Cl)ccc3n2C)cc(OC)c1OC,9.33%
15,O=C(/C=C/c1cccc([N+](=O)[O-])c1)N1CCN(Cc2ccccc2)CC1,21.5%
16,CC(=O)Nc1ccc(NC(=O)CC2CCCC2)cc1,20.7% (active)
17,Nc1ccccc1SC(C[N+](=O)[O-])c1ccccc1 (stereo unspecified),58.7% (active)
18,Cc1ccc(NC(=S)N/N=C2/CCCc3c(C)cc(C)cc32)cc1,-1.84%
19,O=C(CCCCCNC(=O)c1ccccc1)N/N=C/c1ccccc1,13.5%
20,COc1ccc(N2CCN(C(=O)[C@@H](NC(=O)c3cc(OC)cc(OC)c3)C(C)C)CC2)cc1,-0.698%
21,COc1cc(/C=C(\C#N)c2nc3c(s2)CC(C)CC3)ccc1O (stereo unspecified),26.5% (active)
22,Cc1ccc(-c2cc(C(=O)Nc3nn[nH]n3)c3ccccc3n2)c(C)c1,-3.28%
23,Cc1cccc(OCC(O)Cn2c(N3CCCCC3)nc3c2c(=O)[nH]c(=O)n3C)c1 (stereo unspecified),14.8%
24,Cc1ccc(CNC(=O)C(=O)c2cn(CC(=O)N3CCCC3)c3ccccc23)cc1,20.3% (active)

row,SMILES,max response
1,Cc1cc(OC(C)C(=O)NC2CC(C)(C)NC(C)(C)C2)c2c(C)cc(=O)oc2c1 (stereo unspecified),2.41%
2,Cn1c(=NC(=O)c2ccco2)sc2cccc(F)c21,72.9% (active)
3,CC(=O)NCCc1nc2cc(NC(=O)c3ccccc3)ccc2n1C,20.2%
4,COc1ccc(C(=O)NC(=S)NC2CCCCC2)cc1,72.8% (active)
5,COc1ccc(N2CCN(C(=S)Nc3ccc(S(N)(=O)=O)cc3)CC2)cc1,-1.06%
6,COc1ccc2ccccc2c1CNCc1ccccn1,20.7% (active)
7,Cn1c(CNc2nc(-c3ccccc3)cs2)nnc1SCC(=O)c1ccccc1,-2.68%
8,O=C(CCc1ccccc1)Nc1cccc(-c2nnc(-c3ccco3)o2)c1,1.83%
9,Cc1cnc(NC(=O)c2ccccn2)s1,26.4% (active)
10,O=C(CSc1nnc2c(n1)[nH]c1ccccc12)NC1CCCCC1,-2.06%
11,COCc1cc(=O)[nH]c(-c2ccc(C(F)(F)F)cc2)n1,-0.991%
12,Cc1ccc(C(C[N+](=O)[O-])c2c(C)cc3ccccn23)cc1 (stereo unspecified),-2.05%
13,O=[N+]([O-])c1cc(S(=O)(=O)CCCN2CCOCC2)ccc1F,-6.03%
14,CC(C)N1C(=S)SC(C)(C)C1n1oc(=O)n(-c2ccc(Cl)c(Cl)c2)c1=O (stereo unspecified),-1.96%
15,C=CCSc1nc2c(c(=O)[nH]c(=O)n2C)n1Cc1ccccc1,-3.59%
16,COc1ccc(CN(C)C(=O)CC(c2ccccc2)c2ccccc2)cc1,-2.05%
17,COC(=O)c1ccc(Oc2nc(Nc3ccc(F)cc3)nc(N3CCCC3)n2)cc1,0.283%
18,O=C(COC(=O)/C=C/c1ccc(S(=O)(=O)N2CCCCCC2)cc1)NCc1ccccc1Cl,0.471%
19,Cc1[nH][nH]c(=O)c1N=Nc1ccccc1,-2.86%
20,Cc1ccc(N(NC(=O)C(C)(C)O)C(=O)c2ccccc2)cc1C,-3.59%
21,COc1ccc(/C(N)=N/OC(=O)CCCc2ccccc2)cc1,44.3% (active)
22,Cc1ccc(C(=O)NC(=S)Nc2ccc3[nH]c(=O)[nH]c3c2)cc1C,2.1%
23,O=C(c1cc(Cl)cc(Cl)c1)N1CCC(=O)N(C(COCc2ccccc2)Cc2ccccc2)CC1 (stereo unspecified),-1.19%
24,Cc1ccc(NC(=O)CSc2sc3c(O)cc(=O)[nH]c3c2C#N)cc1C,-5.26%
